Test results published in PubChem BioAssay (EPA / NIEHS).
Records with an inconclusive call do not appear. The source made the active and inactive calls. Rule for the calls, unless noted: active = hit-call score of the fitted dose curve at least 0.9, where 1 is the maximum; inactive = score below 0.9.

Columns and labels:
[1] = target: Nucleoli Translocation, AR (gene 367) (UniProt P10275); assay: UPITT_HCI_U2OS_AR_TIF2_Nucleoli_Antagonist: University of Pittsburgh U2OS Androgen Receptor-Transcriptional Intermediary Factor 2 (AR-TIF2) Antagonism High Content Imaging Assay for Nucleoli Translocation (AID 2283997; active = hit-call score of the fitted dose curve at least 0.9, where 1 is the maximum)
In short: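 U2OS cells expressing RFP-tagged human AR and GFP-tagged TIF2 were imaged by high-content fluorescence microscopy for red AR signal in the nucleolar region. Compounds were screened at 20 uM final (0.2% DMSO), with activity fitted relative to DHT as baseline.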

[2] = target: Ratio of Nucleoli Translocation and Cytoplasm, AR (gene 367) (UniProt P10275); assay: UPITT_HCI_U2OS_AR_TIF2_Nucleoli_Cytoplasm_Ratio_Agonist: University of Pittsburgh U2OS Androgen Receptor-Transcriptional Intermediary Factor 2 (AR-TIF2) Agonism High Content Imaging Assay for Ratio of Nucleoli Translocation and Cytoplasm (AID 2284000; active = hit-call score of the fitted dose curve at least 0.9, where 1 is the maximum;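 note: hits raise the red nucleolar to cytoplasm ratio above vehicle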)
In short: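 U2OS cells expressing RFP-tagged human AR and GFP-tagged TIF2 were imaged by high-content fluorescence microscopy. The endpoint is the ratio of nucleolar to cytoplasmic red fluorescence, fitted for gain of signal relative to DMSO. Concentration-response spanned 0.195 to 50 uM final (0.5% DMSO).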

[3] = target: Ratio of Nucleoli Translocation and Cytoplasm, AR (gene 367) (UniProt P10275); assay: UPITT_HCI_U2OS_AR_TIF2_Nucleoli_Cytoplasm_Ratio_Antagonist: University of Pittsburgh U2OS Androgen Receptor-Transcriptional Intermediary Factor 2 (AR-TIF2) Antagonism High Content Imaging Assay for Ratio of Nucleoli Translocation and Cytoplasm (AID 2283999; active = hit-call score of the fitted dose curve at least 0.9, where 1 is the maximum;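 note: antagonists lower the DHT-driven ratio of nucleolar to cytoplasmic red signal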)
In short: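 Human osteosarcoma U2OS line, AR fused to RFP, coactivator TIF2 fused to GFP. Cpds 20 uM final, 0.2% DMSO (screen); 0.195–50 uM final, 0.5% DMSO (CRC). Endpoint: nucleoli/cytoplasm red signal ratio, DHT as baseline, loss-of-signal antagonist mode.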

[4] = CCTE_Simmons_MITO_basal_resp_rate: CCTE's HepG2 Seahorse XF Respirometric Screening Assay at Basal Respiratory State, Simmons Lab (AID 2284001); details: actives raise or lower the signal
In short: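 HepG2 cells were given test chemicals at 7 concentrations, 125 nM to 100 uM final, and oxygen consumption rate was read every 6 min (3 min mix, 3 min measure) over 72 min. Basal-phase OCR was fitted bidirectionally against DMSO.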

[5] = CCTE_Simmons_MITO_max_resp_rate: CCTE's HepG2 Seahorse XF Respirometric Screening Assay at Maximal Respiratory State [uncoupled], Simmons Lab (AID 2284002); details: actives raise or lower the signal
In short: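 Maximal respiration in HepG2 cells is recorded as OCR by Seahorse XF following FCCP injection. Compounds span 125 nM–100 uM final; activity is called in either direction against DMSO.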

DIO1 (gene 1733) = assay: CCTE_GLTED_hDIO1: CCTE's human Deiodinase 1 (DIO1) Inhibition Assay, Great Lakes Toxicology and Ecology Division (GLTED) Lab (AID 2283987; active = hit-call score of the fitted dose curve at least 0.9, where 1 is the maximum;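 note: isolated human DIO1 enzyme in a cell-free setup rather than cells; enzyme activity read as free iodide liberated from substrate via Sandell-Kolthoff colorimetry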)
In short: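 Cell-free hDIO1 assay, triplicate plates. Absorbance of the Sandell-Kolthoff reaction reports enzyme-liberated iodide; iodinated chemicals or nitrite, iron and thiocyanate may interfere.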

[6] = CCTE_Shafer_MEA_acute_spike_number: CCTE's Neural Acute Assay for Total Number of Spikes, Shafer Lab (AID 2284008);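 for AC50: curve fitted for decrease in spike count so AC50 reflects inhibitors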
In short: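 Cortical neurons from rat, matured to DIV 13 or 15 on microelectrode arrays, are recorded at 37 C before and during 40-min exposure to 0.03-40 uM compound. Wells need >/= 10 active electrodes.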

[7] = CCTE_Shafer_MEA_acute_firing_rate_mean: CCTE's Neural Acute Assay for Mean Firing Rate, Shafer Lab (AID 2284009);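 note: analyzed for loss of signal so actives lower firing rate relative to DMSO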
In short: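 Read-out: well-mean spike rate (spikes/recording length/electrodes), % change from 40 min pre-dose baseline to 40 min with compound. Rat cortical cultures, DIV 13 or 15, 37 C; 0.03-40 uM; DMSO as negative control.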

[8] = CCTE_Harrill_HTTr_Viability_DMEM_24hr: (Pilot) CCTE's 24-hour Cell Viability Assessment for the High-Throughput Transcriptomics (HTTr) Platform, in MCF-7 cells cultured in DMEM + 10% fetal bovine serum, Harrill Lab (AID 2283975)
In short: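 MCF-7 cells in DMEM with 10% FBS exposed for 24 hours to an eight-point dilution series. Membrane integrity by propidium iodide exclusion with high content imaging; bidirectional fit against DMSO.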

[9] = CCTE_Harrill_HTTr_Viability_PRF_DMEM_6hr: (Pilot) CCTE's 6-hour Cell Viability Assessment for the High-Throughput Transcriptomics (HTTr) Platform, in MCF-7 cells cultured phenol red-free DMEM + 10% charcoal-stripped fetal bovine serum, Harrill Lab (AID 2283976)
In short: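 MCF-7 cells in phenol red-free DMEM with 10% charcoal-stripped FBS exposed 6 hours to an eight-point dilution series. Propidium iodide exclusion imaged; curves fitted bidirectionally against DMSO.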

[10] = CCTE_Harrill_HTTr_Viability_PRF_DMEM_12hr: (Pilot) CCTE's 12-hour Cell Viability Assessment for the High-Throughput Transcriptomics (HTTr) Platform, in MCF-7 cells cultured in phenol red-free DMEM + 10% charcoal-stripped fetal bovine serum, Harrill Lab (AID 2283977)
In short: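 MCF-7 cells in phenol red-free DMEM with 10% charcoal-stripped FBS exposed 12 hours to an eight-point dilution series. Viability assessed by high-content imaging of propidium iodide exclusion; bidirectional fit versus DMSO.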

[11] = CCTE_Harrill_HTTr_Viability_PRF_DMEM_24hr: (Pilot) CCTE's 24-hour Cell Viability Assessment for the High-Throughput Transcriptomics (HTTr) Platform, in MCF-7 cells cultured in phenol red-free DMEM + 10% charcoal-stripped fetal bovine serum, Harrill Lab (AID 2283980)
In short: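 MCF-7 cells in phenol red-free DMEM with 10% charcoal-stripped FBS, eight-point dilution series, 24 h exposure. Membrane integrity by propidium iodide exclusion with high content imaging; bidirectional fit vs DMSO.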

[12] = CCTE_Harrill_HTTr_Apoptosis_DMEM_6hr: (Pilot) CCTE's 6-hour Apoptosis Assessment for the High-Throughput Transcriptomics (HTTr) Platform, in MCF-7 cells cultured in DMEM + 10% fetal bovine serum, Harrill Lab (AID 2283981)
In short: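 Caspase-3/7 activation read by high content imaging with CellEvent Caspase 3/7 Green in MCF-7 cells (DMEM + 10% FBS), 6 h after dosing; eight-point dilution series. Bidirectional fitting relative to DMSO baseline.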

[13] = CCTE_Harrill_HTTr_Apoptosis_DMEM_12hr: (Pilot) CCTE's 12-hour Apoptosis Assessment for the High-Throughput Transcriptomics (HTTr) Platform, in MCF-7 cells cultured in DMEM + 10% fetal bovine serum, Harrill Lab (AID 2283982)
In short: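 MCF-7 cells in DMEM + 10% FBS, exposed 12 h to an eight-point dilution series; caspase-3/7 activation imaged with CellEvent Green. Bidirectional fit versus DMSO.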

[14] = CCTE_Harrill_HTTr_Apoptosis_DMEM_24hr: (Pilot) CCTE's 24-hour Apoptosis Assessment for the High-Throughput Transcriptomics (HTTr) Platform, in MCF-7 cells cultured in DMEM + 10% fetal bovine serum, Harrill Lab (AID 2283983)
In short: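 MCF-7 cells in DMEM + 10% FBS, eight-point dilution series, 24 h exposure. Caspase-3/7 activation imaged by high-content imaging with CellEvent Caspase 3/7 Green. Bidirectional curve fitting against DMSO baseline.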

[15] = CCTE_Harrill_HTTr_Apoptosis_PRF_DMEM_6hr: (Pilot) CCTE's 6-hour Apoptosis Assessment for the High-Throughput Transcriptomics (HTTr) Platform, in MCF-7 cells cultured phenol red-free DMEM + 10% charcoal-stripped fetal bovine serum, Harrill Lab (AID 2283984)
In short: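 MCF-7 cells in phenol red-free DMEM + 10% charcoal-stripped FBS, eight-point dilution series, 6 h exposure. Caspase-3/7 activation imaged by high-content imaging with CellEvent Caspase 3/7 Green; bidirectional fit versus DMSO baseline.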

[16] = CCTE_Harrill_HTTr_Apoptosis_PRF_DMEM_12hr: (Pilot) CCTE's 12-hour Apoptosis Assessment for the High-Throughput Transcriptomics (HTTr) Platform, in MCF-7 cells cultured in phenol red-free DMEM + 10% charcoal-stripped fetal bovine serum, Harrill Lab (AID 2283985)
In short: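 MCF-7 cells in phenol red-free DMEM with 10% charcoal-stripped FBS, eight-point dilution series, 12 h exposure. Caspase-3/7 activation imaged by high content imaging with CellEvent Green reagent; bidirectional fit vs DMSO.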

[17] = CCTE_Harrill_HTTr_Apoptosis_PRF_DMEM_24hr: (Pilot) CCTE's 24-hour Apoptosis Assessment for the High-Throughput Transcriptomics (HTTr) Platform, in MCF-7 cells cultured in phenol red-free DMEM + 10% charcoal-stripped fetal bovine serum, Harrill Lab (AID 2283986)
In short: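 MCF-7 cells in phenol red-free DMEM with 10% charcoal-stripped FBS, exposed 24 h across an eight-point dilution series. Caspase-3/7 activation imaged with CellEvent Green by high content imaging; bidirectional fitting against DMSO.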

[18] = CCTE_Simmons_MITO_viability: CellTiter-Glo Viability Assessment for CCTE's HepG2 Seahorse XF Respirometric Screening Assay [post-hoc], Simmons Lab (AID 2284007; active = hit-call score of the fitted dose curve at least 0.9, where 1 is the maximum;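 for AC50: cells exposed to chemical for 90 min before the ATP read; actives lower ATP signal relative to DMSO baseline meaning reduced viability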)
In short: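 After the Seahorse oxygen-consumption sequence (basal, FCCP, rotenone/antimycin A; 72 min total), HepG2 viability was scored as ATP content by bioluminescence. Chemicals ran at seven concentrations up to 100 uM final for 90 min.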

[19] = TOX21_TR_RXR_BLA_Antagonist_Followup_viability: Viability Assessment in the Tox21 Thyroid Hormone Receptor beta Retinoid X Receptor alpha (RXRa) Antagonism Beta-lactamase (BLA) Follow-Up Assay (AID 2283979; active = hit-call score of the fitted dose curve at least 0.9, where 1 is the maximum)
In short: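 RXRa-UAS-bla HEK293T cells seeded 2,500/well in phenol red-free DMEM with 2% charcoal-stripped FBS, attached 5 h, then exposed to compounds at 11 concentrations in triplicate for 16 h at 37C/5% CO2. Viability read by CellTiter-Glo ATP luminescence; bidirectional fit versus DMSO.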

Measured: AC50

Chain of Ratio of Nucleoli Translocation and Cytoplasm, AR (gene 367) (P10275 whole entry, looked up, the tested form may be a part): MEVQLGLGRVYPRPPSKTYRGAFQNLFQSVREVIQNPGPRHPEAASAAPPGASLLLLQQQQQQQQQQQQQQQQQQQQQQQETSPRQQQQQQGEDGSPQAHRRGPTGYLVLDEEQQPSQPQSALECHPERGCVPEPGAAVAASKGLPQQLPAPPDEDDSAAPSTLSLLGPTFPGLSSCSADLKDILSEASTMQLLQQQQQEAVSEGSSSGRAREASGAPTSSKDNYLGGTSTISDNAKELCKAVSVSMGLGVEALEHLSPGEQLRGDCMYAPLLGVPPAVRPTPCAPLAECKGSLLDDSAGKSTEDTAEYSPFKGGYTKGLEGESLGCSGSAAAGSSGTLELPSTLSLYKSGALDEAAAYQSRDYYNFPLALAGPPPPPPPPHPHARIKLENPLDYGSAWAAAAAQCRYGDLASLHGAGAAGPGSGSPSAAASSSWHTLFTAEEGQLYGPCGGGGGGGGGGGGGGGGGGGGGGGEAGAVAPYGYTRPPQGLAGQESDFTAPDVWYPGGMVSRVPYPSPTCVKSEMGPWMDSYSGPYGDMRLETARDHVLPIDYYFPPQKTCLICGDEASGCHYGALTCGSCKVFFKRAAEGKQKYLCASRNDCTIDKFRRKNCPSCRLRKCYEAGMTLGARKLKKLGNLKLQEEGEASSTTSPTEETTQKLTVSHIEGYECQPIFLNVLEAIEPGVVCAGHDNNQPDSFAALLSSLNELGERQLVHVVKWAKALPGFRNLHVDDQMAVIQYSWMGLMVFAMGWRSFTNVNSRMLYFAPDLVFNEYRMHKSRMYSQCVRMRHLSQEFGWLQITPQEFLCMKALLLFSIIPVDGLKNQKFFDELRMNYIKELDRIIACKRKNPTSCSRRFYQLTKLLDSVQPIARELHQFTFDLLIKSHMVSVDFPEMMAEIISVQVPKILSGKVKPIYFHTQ
Chain of Nucleoli Translocation, AR (gene 367) (P10275 whole entry, looked up): as the sequence (P10275 whole entry, looked up, the tested form may be a part) above

Clc1cccc(C(Cl)(Cl)Cl)n1
inactive: [1] | [2]

COc1ccc(-c2ccccc2)cc1NNC(=O)OC(C)C
inactive: [1] | [3] | [2] | [4] | [5]

OC(c1ccc(Cl)cc1)(c1ccc(Cl)cc1)C(Cl)(Cl)Cl
active: DIO1 (gene 1733) 70.4 µM | [6] 1.83 µM | [7] 2.15 µM

CC1(C)C(C=C(Cl)Cl)C1C(=O)OC(C#N)c1cccc(Oc2ccccc2)c1 (stereo not drawn)
inactive: [8] | [9] | [10] | [11] | [12] | [13] | [14] | [15] | [16] | [17] | [4] | [5] | [18] | [6] | [7]

CCOC(=O)C(C)OC(=O)c1cc(Oc2ccc(C(F)(F)F)cc2Cl)ccc1[N+](=O)[O-] (stereo not drawn)
inactive: [8] | [9] | [10] | [11] | [12] | [13] | [14] | [15] | [16] | [17]
active: [6] 5.49 µM | [7] 5.46 µM

CCCCC(C#N)(Cn1cncn1)c1ccc(Cl)cc1 (stereo not drawn)
inactive: [4] | [5]

CCOc1nc(F)cc2nc(S(=O)(=O)Nc3c(Cl)cccc3Cl)nn12
inactive: [6] | [7]
active: DIO1 (gene 1733) 38.8 µM

Nc1c(Cl)c(F)nc(OCC(=O)O)c1Cl
inactive: [3] | [2] | [4] | [5] | [6] | [7]

CO/N=C(/C1=NOCCO1)c1ccccc1Oc1ncnc(Oc2ccccc2Cl)c1F
active: [19] 52 µM | [4] 6.74 µM | [5] 4.35 µM | [6] 7.05 µM | [7] 7.18 µM
inactive: [18]

COC(=O)c1c(C(F)F)nc(C(F)(F)F)c(C2=NCCS2)c1CC(C)C
inactive: [1] | [2]

O=C1C2CC=CCC2C(=O)N1SC(Cl)(Cl)Cl (stereo not drawn)
inactive: [18]
active: DIO1 (gene 1733) 53.8 µM | [4] 59.9 µM | [5] 67.8 µM

CC(C)N1C(=O)N(c2ccccc2)CSC1=NC(C)(C)C
inactive: [1] | [3] | [2] | [4] | [5]
active: [6] 5.21 µM | [7] 5.27 µM

CC1(C)CCC(=Cc2ccc(Cl)cc2)C1(O)Cn1cncn1 (stereo not drawn)
inactive: [3] | [6] | [7]
active: [1] 2.9 µM | [2] 15.9 µM

C=CCOC(=O)C(C)(C)OC(=O)c1cc(-n2c(=O)cc(C(F)(F)F)n(C)c2=O)ccc1Cl
inactive: [8] | [9] | [10] | [11] | [12] | [13] | [14] | [15] | [16] | [17]

COC(=O)N(C(=O)N1CO[C@@]2(C(=O)OC)Cc3cc(Cl)ccc3C2=N1)c1ccc(OC(F)(F)F)cc1
active: [6] 8.32 µM | [7] 8.24 µM
inactive: [1] | [3] | [2]

COP(=S)(OC)SCn1nnc2ccccc2c1=O
active: DIO1 (gene 1733) 47.3 µM | [1] 31.4 µM
inactive: [3] | [6] | [7]

Cc1cnc(C2=NC(C)(C(C)C)C(=O)N2)c(C(=O)O)c1 (stereo not drawn)
inactive: [1] | [2]

CCOP(=O)(OCC)Oc1nc(Cl)c(Cl)cc1Cl
inactive: [1] | [2]
active: [4] 29.6 µM | [5] 49.8 µM | [18] 10.7 µM | [6] 3.95 µM | [7] 3.95 µM

Cc1c(COC(=O)[C@@H]2[C@H](/C=C(\Cl)C(F)(F)F)C2(C)C)cccc1-c1ccccc1
inactive: [8] | [9] | [10] | [11] | [12] | [13] | [14] | [15] | [16] | [17] | [4] | [5] | [18] | [6] | [7]

COCc1cnc(C2=NC(C)(C(C)C)C(=O)N2)c(C(=O)O)c1 (stereo not drawn)
inactive: [1] | [2]

CCOc1cc(C(C)(C)C)ccc1C1COC(c2c(F)cccc2F)=N1 (stereo not drawn)
active: [6] 3.32 µM | [7] 3.32 µM
inactive: [1]

CCCCC(O)(Cn1cncn1)c1ccc(Cl)cc1Cl (stereo not drawn)
inactive: [3] | [6] | [7]
active: [1] 62.7 µM | [2] 77.3 µM | [4] 41 µM | [5] 60.5 µM | [18] 10.1 µM

CCCCOCN(C(=O)CCl)c1c(CC)cccc1CC
active: DIO1 (gene 1733) 37.9 µM | [1] 19 µM | [3] 11 µM
inactive: [2]
